Screens (PubChem BioAssay)
Rin1-Abl PPI inh: inhibitors of Rin1-Abl protein binding, primary screen, biochemical, TR-FRET; Tyrosine-protein kinase ABL1 (Homo sapiens) + Ras and Rab interactor 1 (Homo sapiens), …; actives 0.4% (n = 360,000); inhibition, % at 7.35 µM; in the data active = inhibition above about 5%, passing the limit was not always enough
IDE cell activ: human IDE activators in live cells, primary screen, fluorescence polarization, HEK cells, FAbeta-B substrate | FAbeta-B cleavage; 0% vehicle, 100% cell-free pure enzyme wells | activation, % at 5.96 µM | actives 0.073% (n = 340,000);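 active = activation above the mean of all tested compounds plus 3 SD, set per screening campaign, cut at about 17% in these data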
Target sequence (P14735 whole entry, looked up): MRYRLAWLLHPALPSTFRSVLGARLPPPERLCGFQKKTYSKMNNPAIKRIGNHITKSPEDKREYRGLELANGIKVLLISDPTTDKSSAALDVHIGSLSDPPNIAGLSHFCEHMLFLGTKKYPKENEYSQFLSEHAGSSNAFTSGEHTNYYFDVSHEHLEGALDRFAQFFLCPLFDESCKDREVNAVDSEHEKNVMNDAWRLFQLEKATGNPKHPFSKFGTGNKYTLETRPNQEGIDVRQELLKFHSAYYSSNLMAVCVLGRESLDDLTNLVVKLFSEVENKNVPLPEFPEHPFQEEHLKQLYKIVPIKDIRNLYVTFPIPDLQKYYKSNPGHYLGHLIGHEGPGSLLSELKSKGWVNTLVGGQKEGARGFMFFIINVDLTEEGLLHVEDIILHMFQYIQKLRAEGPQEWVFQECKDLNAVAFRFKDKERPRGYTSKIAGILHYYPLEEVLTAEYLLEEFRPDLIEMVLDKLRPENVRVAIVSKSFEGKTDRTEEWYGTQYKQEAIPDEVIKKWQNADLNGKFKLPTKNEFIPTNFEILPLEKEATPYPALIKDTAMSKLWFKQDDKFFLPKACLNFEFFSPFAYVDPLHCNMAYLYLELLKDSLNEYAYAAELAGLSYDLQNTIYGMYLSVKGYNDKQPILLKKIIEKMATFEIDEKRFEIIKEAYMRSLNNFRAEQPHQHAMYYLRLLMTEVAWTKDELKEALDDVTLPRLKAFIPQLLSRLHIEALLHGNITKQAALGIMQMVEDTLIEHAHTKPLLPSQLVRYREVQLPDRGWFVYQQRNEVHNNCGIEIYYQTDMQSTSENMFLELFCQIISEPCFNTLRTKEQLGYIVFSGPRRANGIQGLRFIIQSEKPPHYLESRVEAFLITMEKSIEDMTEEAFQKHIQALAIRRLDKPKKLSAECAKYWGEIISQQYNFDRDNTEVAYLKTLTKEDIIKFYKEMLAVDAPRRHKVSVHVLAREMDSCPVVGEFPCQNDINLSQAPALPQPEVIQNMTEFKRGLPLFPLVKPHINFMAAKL
TPT1 inhibitor: Candida albicans TPT1 enzyme inhibitors, primary screen, biochemical, fluorescence polarization. actives 0.81% (n = 300,000). inhibition, % at 5 µM. recombinant caTPT1, FP RNA substrate dephosphorylation;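 active = inhibition above the mean of all tested compounds plus 3 SD, set per screening campaign, cut at about 24% in these data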
IDE inh: human IDE inhibitors in live cells, primary screen, fluorescence polarization, HEK cells, FAbetaB substrate; FAbetaB cleavage; inhibition, % at 5.59 µM; actives 0.41% (n = 320,000);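 active = percent inhibition above the average of all tested compounds plus 3 SD, set per screening campaign, cut at about 16% in these data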;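 also: IDE supplied by intact live HEK cells; FP after avidin binding of uncleaved biotin substrate so inhibition keeps polarization high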
Calb FLC: C. albicans growth inhibition with fluconazole, primary screen, CaCi-2 strain, Alamar Blue fluorescence; C. albicans CaCi-2 (fluconazole-resistant clinical isolate) + fluconazole, 48 h; growth inhibition, % (concentration not given with the values); actives 0.57% (n = 300,000); AID 1979, 2009;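 active = growth inhibition above about 58% in most replicates, limit read from the data, passing the limit was not always enough; inconclusive = exactly half the replicates above a set limit; inactive = most replicates below a set limit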;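 also: all wells also contain fluconazole at 8 µg/ml as a sub-toxic cotreatment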
Rpn11 inh: Rpn11 (PSMD14) deubiquitinase inhibitors, primary screen, biochemical, fluorescence polarization, uHTS. human 26S proteasome, Ub4-pepOG fluorescence polarization; 20S core pre-blocked with epoxomicin. AID 588493, 2011. inhibition, % at 20 µM. 26S proteasome non-ATPase regulatory subunit 14 (Homo sapiens), O00487. actives 0.59% (n = 360,000);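 active = inhibition at 20 µM, scaled to each plate's controls, above about 33%, limit read from the data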
caTPT1 confirm: Candida albicans TPT1 inhibitors, confirmation, biochemical, fluorescence polarization, triplicate; shares compounds with TPT1 inhibitor; recombinant caTPT1, RNase T1 coupled; inhibition, % at 5 µM; actives 74% (n = 2,400);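 active = inhibition above the primary screen limit, the mean inhibition of all tested compounds plus 3 SD, cut at about 25% in these data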
RNase T1 inh: RNase T1 inhibitors, counter-screen for TPT1 inhibitor project, biochemical, fluorescence polarization; inhibition, % at 5 µM; shares compounds with TPT1 inhibitor; actives 83% (n = 2,400); RNase T1 cleavage, 1536-well; AID 2153, 2009;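 active = inhibition above the solvent-only control well mean plus 3 SD, limit set per screening run, cut at about 23% in these data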;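 also: inhibitors block cleavage so intact labeled substrate keeps polarization high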
Of the large screens only hits and unclear results are named; the others gave an inactive call (follow-up assays come after a bar, where shown). Most compounds without a hit are left out; they make up all but 2.3% or so of the library.

Cc1cc(C)cc(N(CCC#N)C(=O)COC(=O)Cn2[nH]c(=O)c3ccccc3c2=O)c1	none (no result: TPT1 inhibitor, Calb FLC)
CCCOc1cc(N(CC)CC)ccc1/C=C(/C#N)c1nc2ccc(C)cc2[nH]1	TPT1 inhibitor 184, IDE inh 105 (not shown: Rpn11 inh) | caTPT1 confirm 193 | RNase T1 inh 171
O=C(COc1cc(F)ccc1[N+](=O)[O-])Nc1ccc(N2CCCCC2)cc1	none
O=C(c1cnn(Cc2ccccc2)c1)N1CCN(S(=O)(=O)/C=C/c2ccccc2)CC1	none (no result: TPT1 inhibitor, Calb FLC)
COc1ccc(O)c(CN2CCN(CCCc3ccccc3)C(CCO)C2)c1 (configuration not stated)	none
CCOC(=O)/C=c1\s/c(=C\c2c(OC)ccc3ccccc23)c(=O)n1CC(=O)NCC1CCCO1 (configuration not stated)	TPT1 inhibitor 28 (not shown: Rpn11 inh) | caTPT1 confirm 41 | RNase T1 inh 50
Cc1ccc(/C=C/c2nc3ccccc3s2)s1	TPT1 inhibitor 42 | caTPT1 confirm 43 | RNase T1 inh 54
Cc1cn([C@@H](CCCCNC(=O)OC(C)(C)C)C(=O)NCCCCCCCCCCC(=O)N2CCN(C(=O)OC(C)(C)C)CC2)nn1	none (no result: Calb FLC)
N#C/C(=C/c1ccc(-c2ccccc2)o1)c1nc(-c2cccs2)cs1	TPT1 inhibitor 131 (not shown: Calb FLC, Rpn11 inh) | caTPT1 confirm 124 | RNase T1 inh 114
Cc1cccc(-n2c(-c3ccco3)nc3nc4ccccc4nc32)c1	none (no result: Rin1-Abl PPI inh, IDE cell activ, Rpn11 inh)
CCN(CC(=O)Nc1ccc(C(=O)OC)cc1)Cc1ccccc1	TPT1 inhibitor 46 | caTPT1 confirm inactive | RNase T1 inh inactive
Fc1ccc(C2=CC(c3ccco3)n3ncnc3N2)cc1 (configuration not stated)	none
Cc1ccc(/C=N/Nc2cn[nH]c(=O)n2)o1	none
COc1ccc(N/C=C\C(=O)c2ccc(Br)cc2)cc1OC	TPT1 inhibitor 34 (not shown: Rpn11 inh) | caTPT1 confirm 50 | RNase T1 inh 60
CCN1C(=O)c2cccc3c(NC(=O)c4ccc5c(c4)OCCO5)ccc1c23	TPT1 inhibitor 47 (not shown: Rpn11 inh) | caTPT1 confirm 65 | RNase T1 inh 72
Cc1cccc(CCNC(=O)Cc2ccc(NC3=NC4CS(=O)(=O)CC4S3)cc2)c1 (configuration not stated)	none
Cc1ccc(NC(=O)/C(C#N)=C/c2cn(CC(=O)NCc3ccco3)c3ccccc23)cc1C	TPT1 inhibitor 29 (not shown: Rpn11 inh) | caTPT1 confirm 67 | RNase T1 inh 80
O=C(CCCCl)NC1=NN(c2ccccc2)C(=O)C1	TPT1 inhibitor 35 (no result: Calb FLC) | caTPT1 confirm inactive | RNase T1 inh inactive
Cn1c(N/N=C/c2cc3ccccc3nc2Cl)nc2ccccc21	TPT1 inhibitor 69 | caTPT1 confirm inactive | RNase T1 inh inactive
Cn1c(N=Cc2ccc([N+](=O)[O-])cc2)c(N)c(=O)n(C)c1=O	none (no result: TPT1 inhibitor, IDE inh, Calb FLC)
CC(C)OCCCn1c(-c2ccco2)nc2nc3ccccc3nc21	TPT1 inhibitor 26 | caTPT1 confirm inactive | RNase T1 inh 24
CCCOc1ccc(C(=O)Nc2ccc(N3CCOCC3)cc2N2CCOCC2)cc1OCC	none (no result: IDE cell activ, TPT1 inhibitor, IDE inh, Calb FLC)
Cc1cc(NC(=O)c2ccc(Cl)cc2)c(C)cc1O	none
CC1CCc2cccc3c2N1c1cc(C#N)c(C#N)cc1O3 (configuration not stated)	TPT1 inhibitor 26 | caTPT1 confirm inactive | RNase T1 inh 31
CN1/C(=C/C2CC(=O)NC2=O)C(C)(C)c2ccccc21 (configuration not stated)	none (no result: Calb FLC)
CCOc1ccc(OCCCC(=O)N(C)CC(=O)Nc2ccc(N3CCOCC3)cc2)cc1	none
CC1CCCCN1c1cc(C#N)c(C#N)cc1[N+](=O)[O-] (configuration not stated)	none
Cc1ccc2nc(Cl)c(/C=N/Nc3ccc(C(=O)O)cc3)cc2c1	TPT1 inhibitor 30 | caTPT1 confirm 36 | RNase T1 inh 47
Cc1ccc(NC(=S)NCC2CCN(C(C)c3ccccc3)C2)cc1C (configuration not stated)	none
CC(=O)c1ccc(S(=O)(=O)Nc2ccc(C(=O)NCCCn3ccnc3)cc2)cc1	none (no result: TPT1 inhibitor, Calb FLC)
OC1CCCN(CC(O)COC(c2ccccc2)c2ccccc2)C1 (configuration not stated)	TPT1 inhibitor 29 | caTPT1 confirm inactive | RNase T1 inh inactive
COc1ccc(N=Cc2c(O)ccc3ccccc23)cc1	TPT1 inhibitor 112 (not shown: Rpn11 inh) | caTPT1 confirm 90 | RNase T1 inh 110
Cc1sc2nc(COC(=O)c3cccc(S(=O)(=O)N(C)c4ccccc4)c3)[nH]c(=O)c2c1C	TPT1 inhibitor 52 (not shown: Rpn11 inh) | caTPT1 confirm 45 | RNase T1 inh 55
CC(=O)Nc1ccc(NS(=O)(=O)c2ccc(-c3cnc(C4CC4)o3)cc2)cc1	none
N#C/C(=C/c1ccc(N2CCCCCC2)o1)c1cccc(F)c1	TPT1 inhibitor 160 (not shown: Rpn11 inh) | caTPT1 confirm 177 | RNase T1 inh 163
CC(=O)Nc1ccc(N=Cc2c(O)ccc3ccccc23)cc1	TPT1 inhibitor 46 (not shown: Rpn11 inh) | caTPT1 confirm 46 | RNase T1 inh 79
CCC(C)n1c(-c2ccco2)nc2nc3ccccc3nc21 (configuration not stated)	TPT1 inhibitor 27 (no result: Rin1-Abl PPI inh, IDE cell activ, Rpn11 inh) | caTPT1 confirm inactive | RNase T1 inh inactive
CCn1ncc(Br)c1C(=O)Nc1ccc(-c2ccno2)cc1	none
COc1ccc(C2CC(c3ccccc3)Nc3nc(NS(C)(=O)=O)nn32)cc1 (configuration not stated)	none
CSc1nsc(/C=C/Nc2ccc(O)cc2C)c1C#N	TPT1 inhibitor 26 (not shown: Rpn11 inh) | caTPT1 confirm inactive | RNase T1 inh 33
Cn1cccc1/C=C1\CC(C(C)(C)C)C/C(=C\c2cccn2C)C1=O (configuration not stated)	TPT1 inhibitor 176 (not shown: Rpn11 inh) | caTPT1 confirm 162 | RNase T1 inh 149
O=C(Nc1ccccc1)N1CCN(c2nc(-c3ccccc3)ns2)CC1	none
C/C(=N\Nc1ccc([N+](=O)[O-])cc1)c1ccc2c(c1)OCO2	TPT1 inhibitor 57, Calb FLC inconclusive | caTPT1 confirm 53 | RNase T1 inh 65
